According to the supplement of paper PMC6555819:

Test system: FXR:RXRa (NR concentration 270 nM, RXRa partner concentration 90 nM)
Assay: PBM binding z-score (relative to random genomic background probes); higher = stronger binding; sequences stand for … in GC…GCGATTGACAGCGTAGAATGAAGG
Outline: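 Ligand-free nuclear receptor dimers were bound for 1 h to custom Agilent 4×180K protein-binding microarrays. Detection used antibodies against each partner (one per run). Binding z-scores rest on regression-normalized fluorescence, with random background probes as the reference.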

Sequence	PBM binding z-score
TATACAGGGTCAAAGGGCAGAGTACGAATGTCGA	7.38
CGTCCAAGGTCAAAGGTCAGGGAAGAGATGACGG	8.68
CAAACTAGGTCACCGGAAGGTCAAAGTTCGCATG	6.72
TAGCCTAGGTTATGCGGGCCAGTATAGTGTCGGC	-0.487
CCTACTGGGCCAAAAAGGCCATTGATGCCGATAA	-0.133
CGAACTAGGTCAAAGGCCAGTGAAAGGCGACGTA	4.37
ATCTCTAGGTTAAAGTTCAGTGAATCCCGAGGAT	2.96
CCGACTGGGGCAAAGGTTACGATACTCAGTACGA	1.82
ACTCGGAGGACAGAGGTCAGAGCTACGCCAGTGA	2.85
CAAACTAGGTCACAGAGGTCAAAGTTCGTGCGTA	7.37
CCAGACAGGTGAAAGGTCACTCAGTCTGGTACGC	5.43
CAATCTAGGTCACAGAGGTCAAAGTCCGTGCGTA	7.18
ACTAGCAGGTCAAGGGTCACTCAAGATTAGTCCG	6.89
CATACACGGTCAGCTAGGCCAGAGTAGGGACGGC	0.00236
GCTTCCGGGTCAAAGGTTATAGCATGAATAGAAT	7.32
TCAGATAGGTAAAGGTGAAAGTCGAACGATATGA	0.962
ATATGTAGGTCAGGGTCATTCAGAAAGTAGGGAA	5.82
CTAACTAGGTCACCGGAAGGTCAAAGTCCGCATG	6.39
CGTCCAAGGTCAGCAGGTGAGTGAAAGCGACGTG	5.14
TCTAGTAGGTCACGGAGGTCACACACGACGGGTA	7.27
TCATATAGGTAATAAAGGTGAAAGTCGGCATCTA	1.82
CAAAATAGGTCAAGGTCAAAGTCGGTTTGTGCCA	7.38
